tim10-1 inh: inhibits growth of tim10-1 mutant yeast | S. cerevisiae tim10-1 ts strain growth, BacTiter-Glo, 24 h | inhibition, % at 20 µM | 330,000 compounds, 2.2% hits;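 active means inhibition of at least 40%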;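 further: mutant grown at 25 °C; 0% = DMSO wells with yeast and 100% = wells holding no yeast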
tim23-1 inh: inhibits growth of tim23-1 mutant yeast; inhibition, % at 20 µM; 330,000 compounds, 1.3% hits; S. cerevisiae tim23-1 growth, BacTiter-Glo luminescence, 24 h; AID 463212;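 active means growth inhibition of the mutant yeast at or above 50%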;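 further: temperature-sensitive mutant grown at 25 °C; plate controls were DMSO-treated mutant yeast for no effect and medium wells lacking yeast for full effect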
TIM10 inh: inhibits growth of TIM10 yeast strain | S. cerevisiae TIM10 strain growth, BacTiter-Glo luminescence, 24 h | inhibition, % at 10 µM | 330,000 compounds, 1.4% hits | AID 463195;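 active means inhibition of 40% or more at the single tested concentration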;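 further: wild-type TIM10 isogenic control strain grown at permissive 25 °C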
Mdm2-MdmX inh: inhibitors of human Mdm2/MdmX interaction; O15151+Q00987; SaOS-2 split-luciferase Mdm2/MdmX complementation, luminescence; inhibition, % at 8 µM; 330,000 compounds, 3% hits;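 active means inhibition of at least 50% at 8 µM in the primary screen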
MPTP inh: inhibitors of mitochondrial permeability transition pore; isolated mouse mitochondria, Ca2+ swelling absorbance, 30 min; inhibition, % at 10 µM; 360,000 compounds, 1.4% hits; AID 602449;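 active means inhibition of 50% or more, scaled per plate between neutral and stimulator controls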;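 further: 0% = DMSO wells given calcium and 100% = 1 mM EGTA wells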
tim10-1 conf: confirmation of tim10-1 mutant yeast growth inhibitors | shares compounds with tim10-1 inh | 7,400 compounds, 56% hits | S. cerevisiae tim10-1 ts strain growth, BacTiter-Glo, 24 h | inhibition, % at 20 µM;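 active means inhibition of yeast growth at or above a set limit in either of two repeat tests at 20 µM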;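 further: tim10-1 mutant grown at permissive 25 °C to find synthetic lethal compounds; 0% = DMSO yeast wells and 100% = medium wells without yeast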
* marks the source's active call; other numbers are inactive results; nt = not tested or not shown; ! = not active in a repeat. Rows were chosen to be rich in hits. Some 6.3% of all compounds tested hit in one or more screens of this group.

SMILES	tim10-1 inh	tim23-1 inh	TIM10 inh	Mdm2-MdmX inh	MPTP inh	tim10-1 conf
Cc1ccccc1S(=O)(=O)N1C[C@H]2CON(C)[C@H]2C[C@H]1c1cccc(-c2ccc(C#N)cc2)c1	nt	nt	nt	nt	2.0	nt
Cc1ccc(NC(=O)c2sc3ncnc(N4CCN(c5ccccn5)CC4)c3c2C)c(C)c1	47.9*	34.2	12.6	38.1	-0.1	24.4
CCOc1ccc2nc(NCCCNS(=O)(=O)c3ccccc3)c(C#N)cc2c1	42.3*	21.4	3.3	3.0	1.8	18.6
CCCCCCSC1=C(C#N)C(c2ccc(C)o2)CC(=O)N1 (stereo unspecified)	40.8*	31.8	23.7	28.1	4.7	6.7
O=C(c1ccc(-c2ccccc2)cc1)N1CCN(c2ncccn2)CC1	43.1*	30.6	29.6	8.5	-1.0	24.9
CC1(C(=O)Nc2ccccc2)CCN1C(=O)CCc1ccc(Cl)cc1Cl (stereo unspecified)	nt	nt	nt	nt	0.4	nt
CCCCn1nc(C(=O)N(C)Cc2nc3ccccc3c(=O)[nH]2)c2ccccc2c1=O	nt	nt	nt	nt	1.0	nt
COc1ccc([C@H]2C[C@@H](O)[C@H](n3cc(C4CC4)nn3)CN2C(=O)c2cccs2)cc1	nt	nt	nt	nt	-1.9	nt
CCC(=O)Nc1nnc(-c2ccccn2)o1	5.2	4.3	6.6	8.1	-0.3	nt
O=C(CN1CCC(n2nnc3cc(F)ccc32)CC1)Nc1ccc2c(c1)CCC2	46.7*	16.7	14.5	24.3	-0.3	22.3
Cc1oc(=O)c(NC(=O)c2ccc(Cl)cc2)cc1C(=O)c1ccccc1	56.4*	37.4	27.9	0.6	7.2	57.1*
COc1cc(C=C(c2nc3ccccc3s2)c2nc3ccccc3s2)ccc1O	51.1*	27.6	34.8	16.6	3.9	39.0*
Cc1oc2ccc(O)cc2c1C(=O)c1ccc([N+](=O)[O-])cc1	44.9*	45.1	28.3	26.0	1.7	26.7
COC(=O)c1c(C)oc2ccc(N(C(=O)c3ccncc3)S(=O)(=O)c3ccc4ccccc4c3)cc12	29.2	37.0	27.6	41.9	39.2	nt
CCOC(=O)C1CCCN(C(=O)Cn2sc3nc(C)cc(C)c3c2=O)C1 (stereo unspecified)	40.6*	6.9	3.0	-18.0	-3.1	30.4
Cc1cccc(C(=O)O/N=C2\CCCc3ccccc32)c1	44.3*	18.1	23.3	-8.8	2.4	36.0*
Cc1c(-c2ccccc2)sc(Br)c1C(=O)N1CCOCC1	47.8*	40.6	13.9	6.1	-0.1	23.4
COc1ccc2[nH]c3c(c(=O)c2c1)CCCC3	nt	nt	nt	nt	0.2	nt
Cc1cc(-c2ccc(C)c(S(=O)(=O)N3CCN(c4ccccn4)CC3)c2)on1	42.1*	39.2	18.4	12.6	0.2	31.8*
COc1ccc(/C=C(\C#N)C(=O)N2COCC2(C)C)cc1	46.6*	46.6	20.6	-10.1	1.3	31.3*
CCOC(=O)C1CCN(c2cc3c(cc2NC(=O)c2ccccc2OCC)n(C)c(=O)n3C)CC1	47.5*	30.4	-19.9	25.0	-2.1	-0.4
O=C(NCCN1C(=O)S/C(=C\c2ccc(OC(F)F)cc2)C1=O)C1=COCCO1	44.1*	43.1	28.5	48.3	0.7	29.1
O=C(Nc1ccc(N2CCN(C(=O)c3cccs3)CC2)cc1)c1cccc(F)c1	48.3*	34.4	32.2	15.4	0.6	33.0*
Cc1cc2nc(-c3ccc(F)cc3)c(CC(C)(C)C)n2c(C)c1Br	nt	nt	nt	nt	2.1	nt
Cc1ccc(-c2csc(N3CCN(c4cc5c(cc4Cl)nc(C)n5CCN4CCCCC4)CC3)n2)cc1	40.5*	47.0	9.5	40.8	0.5	10.7
SMILES	tim10-1 inh	tim23-1 inh	TIM10 inh	Mdm2-MdmX inh	MPTP inh	tim10-1 conf
CCCCNC(=O)C1(C)CCN1C(=O)c1cccc(OC(C)=O)c1C (stereo unspecified)	nt	nt	nt	nt	-1.0	nt
COc1cccc(C(=O)OC(C)CN2CCCC2)c1 (stereo unspecified)	8.1	8.9	-11.8	-13.7	0.7	nt
Cc1ccc(OCc2cc(C(=O)NCc3ccc(OC(F)(F)F)cc3)no2)cn1	2.3	12.0	-14.2	29.8	-0.3	nt
O=C(Nc1cccc(C(F)(F)F)c1)c1cccnc1NCCO	-16.4	-10.1	-5.3	5.5	0.9	nt
CCOC(=O)/C=C/C(=O)OCC(=O)Nc1ccc(C)cc1	40.6*	33.5	28.6	9.0	-1.0	36.6*
COc1ccc(-n2c(C)cc(/C=C3\SC(=S)NC3=O)c2C)cc1	11.8	5.8	-16.8	-30.2	13.8	nt
O=C(NNC(=S)NCc1ccccc1)c1ccc2c(c1)OCO2	14.2	7.4	-5.2	-0.4	0.0	nt
COc1ccc(C/C(C)=N/NC(=S)Nc2ccc(C(C)C)cc2)cc1	40.3*	34.0	9.8	-11.0	-1.1	24.6
O=C(Cc1ccccc1)n1nc(-c2ccco2)nc1SCc1ccccc1	10.3	24.0	0.2	-23.9	-2.4	nt
COCCn1c(N)c(C(=O)OCc2ccccc2)c2nc3ccccc3nc21	42.7*	41.1	30.0	25.8	3.4	26.7
CCC(C)c1ccc(NC(=S)Nc2ccc(OC)c(OC)c2)cc1 (stereo unspecified)	44.1*	38.6	29.3	1.6	-0.6	32.5*
COC(=O)c1cccc(Nc2cc(C)nc(-c3ccccc3O)n2)c1	61.9*	35.3	37.6	13.9	16.4	35.0*
COc1ccc(NS(=O)(=O)c2cc(-c3cnc(C4CC4)o3)ccc2C)cc1	44.5*	37.8	-1.3	43.9	0.1	-7.5
Cc1cnc(NC(=O)c2cccs2)s1	33.3	42.4	11.8	-14.9	1.2	nt
Cc1cc(C(=O)N2CCN(C(c3ccccc3)c3ccccc3)CC2)no1	41.5*	25.7	34.6	-21.7	-2.0	23.8
O=C(Nc1nnc(-c2ccco2)o1)c1ccc(S(=O)(=O)N2CCCC2)cc1	-10.7	-6.2	2.9	9.5	0.8	nt
COc1ccc(-c2nnc(NC(=O)c3ccc(S(=O)(=O)N4CCc5ccccc5C4)cc3)o2)cc1	44.4*	12.5	39.4	42.0	-6.4	39.0*
COc1ccccc1-c1cnc(C(O)c2ccc(Cl)cc2)[nH]1 (stereo unspecified)	nt	nt	nt	nt	0.9	nt
OCCNc1ncnc2c1sc1nc(N3CCOCC3)c3c(c12)CCC3	49.2*	35.4	17.8	27.1	-0.3	25.1
Nc1c(C(=O)NC2CCCC2)sc2nc(-c3cccs3)ccc12	40.2*	22.4	29.9	-40.6	0.2	32.0*
CC12CCC3C(CCC4CC(O)CCC43C)C1CC(=O)C2 (stereo unspecified)	nt	nt	nt	nt	0.0	nt
C=C(C)CC1Nc2ccccc2NC1CC(=C)C (stereo unspecified)	41.7*	43.4	34.1	-10.2	-1.3	40.7*
Cc1cccc(NC(=O)c2cc(-c3ccco3)nc3ccccc23)n1	41.0*	26.4	25.5	-11.7	-6.0	17.1
Cc1cc(C)cc(NC(=O)c2sc3nc4n(c(=O)c3c2C)CCC4)c1	42.9*	24.6	5.6	12.1	-0.2	4.6

Screening data deposited in PubChem by Sanford-Burnham Center for Chemical Genomics.
